Bioassay records deposited in PubChem BioAssay by National Center for Advancing Translational Sciences (NCATS).
Most compounds without a hit are left out; they make up all but 3% or so of the library.
BCR signal inh = chronic active BCR signaling inhibition | AID 493014 | actives 0.05% (n = 340,000) | Potency, µM (highest dose often 46.1 µM), inactives show at the top dose activity change, negative = inhibition, hits mostly inhibitors | ABC-DLBCL IkBa-CBG/CBR reporter, luminescence ratio, 4 h; active = well fitted inhibition curve with a large enough effect in the signal ratio, with a control signal flat, not every such curve was filed as active; inconclusive = small, poorly fitted or top-dose-only effect, or effect the other way, or a change in a side signal; the % refers to the signal ratio;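 note: potency is the fitted concentration of half-maximal effect; plate controls were basal doxycycline-induced cells for no effect and cells given 10 µM MG132 for full effect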
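Compounds up to 46 uM were incubated four hours with TMD8 cells whose green CBG68 luciferase is fused to IkappaBalpha; red CBR luminescence normalised the signal, and concentration-effect curves were fitted to fusion, red and ratio data.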
ClpP mod = qHTS Assay for Activators of ClpP | purified B. subtilis ClpP, FRET peptide cleavage, 20 min | Potency, µM (top dose mostly 57.5 µM), inactives show top-dose activity change, negative = active | actives 1.9% (n = 340,000); active = well fitted falling curve with a large enough effect; inconclusive = small, poorly fitted or top-dose-only effect; inactive = no such curve, though single readings can be large or run the other way; note: potency is the fitted concentration of half-maximal effect; the source files actives as falling curves though it sought activators and does not explain the sign; nearly all actives have a fitted effect of over 65% in size
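Buffer: 100 mM Tris/HCl pH8, 100 mM KCl, 0.05% low protease BSA, 2.5% glycerol, 0.01% Tween-20. ClpP 10 microg/mL final; 20 min RT; delta FRET normalized to ADEP and DMSO controls.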
KCNH2 3.1 inh = blocks the human KCNH2 3.1 channel isoform; U2OS KCNH2 3.1, thallium flux FluxOr; active compounds read low; activity change, % (tested at about 1.8 µM); actives 0.95% (n = 340,000);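 active = maximum activity change below -70%; inconclusive = maximum activity change from -70% to -50%; inactive = maximum activity change above -50%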;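 note: thallium influx rate constant from kinetic fluorescence after stimulation buffer; % is set by controls: 0 for no effect and ±100 for the full control effect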
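Kinetic fluorescence (2 min after stimulation buffer) measures Tl+ influx through KCNH2 3.1 expressed by viral transduction in U2OS cells; the rate constant is normalized against DMSO controls serving as positive and negative references.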
LDHA block = inhibitors of human lactate dehydrogenase A; actives 0.15% (n = 480,000); P00338; purified LDHA, NADH/diaphorase-resazurin fluorescence; active compounds read low; activity change, % (values are at about 110 or 230 µM); in the data active = activity change below about -30%; inconclusive = mostly about -25% to -30%;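 note: plate controls were DMSO wells for no effect and wells without enzyme for full effect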
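LDH5 2 nM; NADH 0.06 mM, pyruvate 0.2 mM; 200 mM Tris pH 7.4, EDTA, Tween-20; 5 min RT. Detection: diaphorase 0.133 mg/mL + resazurin 37 µM, fluorescence ex540/em590 at 0 and 20 min; normalized to enzyme-free and DMSO wells.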
hERG WT inh = inhibitors of human wildtype KCNH2 potassium channel; Q12809; U2OS, BacMam KCNH2, thallium flux FluxOr; active compounds read low; actives 0.37% (n = 340,000); activity change, % at 1.84 µM; AID 720551;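 active = maximum activity change below -70%; inconclusive = maximum activity change between -70% and -50%; inactive = maximum activity change above -50%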; note: % is set by controls: 0 for no effect and ±100 for the full control effect
Target sequence (Q12809 whole entry, looked up): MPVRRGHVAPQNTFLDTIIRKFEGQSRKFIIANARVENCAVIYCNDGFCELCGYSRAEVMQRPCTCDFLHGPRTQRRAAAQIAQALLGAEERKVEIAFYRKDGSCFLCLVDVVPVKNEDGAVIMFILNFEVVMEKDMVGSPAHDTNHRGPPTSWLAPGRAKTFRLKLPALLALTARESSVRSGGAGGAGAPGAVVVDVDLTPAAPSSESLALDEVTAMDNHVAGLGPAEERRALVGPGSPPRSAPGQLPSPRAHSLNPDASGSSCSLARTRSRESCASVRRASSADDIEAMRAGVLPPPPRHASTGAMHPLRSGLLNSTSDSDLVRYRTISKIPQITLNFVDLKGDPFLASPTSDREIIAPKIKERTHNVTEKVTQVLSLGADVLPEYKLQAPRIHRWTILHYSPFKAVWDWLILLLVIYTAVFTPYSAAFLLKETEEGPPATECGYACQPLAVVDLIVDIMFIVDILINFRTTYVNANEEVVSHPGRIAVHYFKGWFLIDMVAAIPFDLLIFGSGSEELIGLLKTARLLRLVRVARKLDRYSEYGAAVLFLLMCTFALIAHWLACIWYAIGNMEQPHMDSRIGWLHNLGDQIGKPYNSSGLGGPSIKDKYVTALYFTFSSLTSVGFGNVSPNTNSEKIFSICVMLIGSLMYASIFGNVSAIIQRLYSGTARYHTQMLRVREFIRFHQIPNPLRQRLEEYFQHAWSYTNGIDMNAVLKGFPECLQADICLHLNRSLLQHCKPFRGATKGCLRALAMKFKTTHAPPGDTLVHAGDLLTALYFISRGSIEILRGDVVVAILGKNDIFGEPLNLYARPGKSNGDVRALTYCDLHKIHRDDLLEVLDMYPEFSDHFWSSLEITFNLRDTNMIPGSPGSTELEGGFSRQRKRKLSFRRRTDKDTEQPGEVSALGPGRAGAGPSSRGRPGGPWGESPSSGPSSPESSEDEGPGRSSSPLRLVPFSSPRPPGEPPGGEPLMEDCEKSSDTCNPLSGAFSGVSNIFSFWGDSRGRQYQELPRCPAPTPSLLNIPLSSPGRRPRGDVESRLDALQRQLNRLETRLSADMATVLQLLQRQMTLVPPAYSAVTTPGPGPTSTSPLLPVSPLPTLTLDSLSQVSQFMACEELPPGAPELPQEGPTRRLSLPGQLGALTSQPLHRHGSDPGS
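U2OS cells transduced with wild-type KCNH2 virus are loaded with FluxOr dye for 45 min, and thallium flux is measured in kinetic reads before and after stimulation buffer. Rate constants are normalized to DMSO controls.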
12-LOX inh = blocks human arachidonate 12S-lipoxygenase. P18054. purified 12hLO, xylenol orange hydroperoxide absorbance. Potency, µM (highest dose often 108 µM), for inactives: at the highest dose activity change, negative = inhibition, hits mostly inhibitors. actives 1.1% (n = 580,000). AID 1671190; note: potency is the fitted concentration of half-maximal effect; % is set by controls: 0 for no effect and ±100 for the full control effect
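Hydroperoxide product was detected by ferrous iron/xylenol orange as the 573 to 405 nm absorbance ratio. Arachidonic acid at 40 uM (final) was turned over for 30 min at room temperature by 150 nM human 12hLO, pH 7.0 Hepes buffer, after 15 min compound preincubation.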
ClpP inh valid = validation of B. subtilis ClpP protease hits (inhibitors); shares compounds with ClpP mod; purified B. subtilis ClpP, FRET-FV substrate cleavage, 20 min; Potency, µM (titrated, usually from 57.5 µM), for the others: top-dose activity change, negative = inhibition, usual class: inhibitors; actives 40% (n = 470); AID 743245; note: potency is the fitted concentration of half-maximal effect; % is set by controls: 0 for no effect and ±100 for the full control effect; nearly all actives have a fitted effect of over 70% in size
The depositor's hits bear a star; ? = inconclusive; / = not tested or not shown. Unless noted, calls come from the whole dose curve; as a rule, active = well fitted curve in the direction sought with a large enough effect; inconclusive = small, poorly fitted or top-dose-only effect, or another doubt; inactive = no such curve, though single readings can be large; an effect the other way counts as inactive or inconclusive.

SMILES	BCR signal inh	ClpP mod	KCNH2 3.1 inh	LDHA block	hERG WT inh	12-LOX inh	ClpP inh valid
CCCC(C)C(=O)Nc1ccc2c(c1)OCCO2 (stereo not drawn)	0%	3.5µM*	5	1	0	92%	0%
CC(C)NCc1cccc(OCc2ccccc2)c1	/	/	/	3	/	-13%	/
Cc1ccccc1NC(=O)c1c(Cl)nc(C)c(Cl)c1C	1%	2%	-1	-3	1	-4%	/
CNC(=O)c1ccc(-c2ccccc2)s1	?	3.5µM*	1	-8	-4	-18%	27µM*
O=C(CN1CCN(Cc2ccccc2)CC1)NCCc1ccccc1	0%	6.3µM*	-1	-5	-2	-25%	1%
COc1ccccc1NC(=O)c1ccccc1N(Cc1ccccc1)S(C)(=O)=O	0%	1%	14	-2	-215*	1%	/
COC(=O)c1cc(-c2cc(C(F)(F)F)ccc2Cl)oc1C	/	/	/	4	/	-21%	/
O=C(NC1CCCCC1)C(c1cccc2ccccc12)n1c(=O)c(-c2cc3ccccc3[nH]2)nc2ccccc21 (stereo not drawn)	/	41%	/	-6	/	-70%	6%
CCc1ccc(-c2cc(C(=O)Nc3nccs3)c3ccccc3n2)cc1	/	/	/	-1	/	8%	/
CC(Cc1ccco1)NS(=O)(=O)N1CCCCC1 (stereo not drawn)	/	/	/	5	/	0%	/
COc1cc2cc(C(c3nnnn3C3CCCC3)N3CCCCCC3)c(=O)[nH]c2cc1OC (stereo not drawn)	-5%	?	2	3	-1	?	/
O=C(N/N=C(/C=C/c1ccccc1)c1ccccc1)c1cccs1	/	/	/	0	/	0%	/
CCCCCCCOc1ccc(C(=O)Oc2ccc(C(C)=O)cc2)cc1	/	/	/	6	/	-39%	/
COc1ccc(S(=O)(=O)N2CCOCC2)cc1NC(=O)c1ccccc1-c1ccc(C(F)(F)F)cc1	4%	51%	-12	1	0	-22%	?
CCN1CCN(C(=O)CS(=O)Cc2nc(-c3ccc(OC)c(OC)c3)oc2C)CC1 (stereo not drawn)	/	/	/	11	/	?	/
COc1ccccc1NC(=O)c1sc2ncn(Cc3ccccc3C)c(=O)c2c1C	-3%	163%	-9	-2	-2	2%	?
CCN(CC)C(=O)Oc1ccc2cc(-c3ccccc3)c(=O)oc2c1	/	/	/	8	/	13%	/
Fc1ccc(-c2cc3nc(-c4ccccc4)cc(N4CCOCC4)n3n2)cc1	?	3.5µM*	-8	-4	-8	5%	34µM*
CCc1cccc(Nc2nn3c(=O)c4ccccc4nc3s2)c1	/	/	/	-18	/	/	-12%
Cc1cccc(C)c1-n1nnnc1C1(Nc2ccccc2)CCCC1	/	/	/	4	/	-51%	/
COc1ccc(C(=O)Nc2ccccc2-c2nnn(CC(=O)NCc3ccco3)n2)cc1	8%	36%	-2	-2	-12	1%	?
O=C(Nc1ccc2nn(-c3ccccc3)nc2c1)c1ccc(-c2cccc(Cl)c2)o1	/	59%	/	0	/	-18%	-17%
CCCCCNC(=O)C(c1cccc2ccccc12)n1c(=O)c(-c2cc3ccccc3[nH]2)nc2ccccc21 (stereo not drawn)	/	38%	/	2	/	?	7%
CNC(=O)c1cc(S(=O)(=O)N2CC(C)OC(C)C2)ccc1N1CCOCC1 (stereo not drawn)	1%	37%	/	-4	4	-5%	-1%
O=C(O)c1ccccc1NC(c1ccccc1)c1ccc2cccnc2c1O (stereo not drawn)	/	150%	-13	-4	9	18µM*	?
SMILES	BCR signal inh	ClpP mod	KCNH2 3.1 inh	LDHA block	hERG WT inh	12-LOX inh	ClpP inh valid
c1cc(OCc2nc(-c3ccsc3)no2)cc(-n2cnnn2)c1	/	/	/	1	/	2%	/
COc1cc(C2C(C(=O)OC(C)C)=C(C)Nc3nc4ccccc4n32)cc(OC)c1OC (stereo not drawn)	/	/	/	-8	/	10%	/
COc1ccc(N2C(=O)NC(NS(=O)(=O)c3ccccc3)(C(F)(F)F)C2=O)cc1 (stereo not drawn)	6%	2%	10	1	-23	434%	/
CSc1ccc(CCNC(=O)c2cc(C)nc3c2c(C)nn3-c2ccccc2)cc1	/	67%	/	-12	/	-39%	17µM*
CC(C)N1CCN(C(=O)C2CCCCC(=O)N2C)CC1 (stereo not drawn)	/	/	/	/	/	31%	/
COc1cc(OC)c(CNC2CCCCCC2)cc1Br	?	2.8µM*	-10	-18	5	-14%	0%
COc1ccc(-c2nnc(-c3ccc(OCC(C)C)cc3)o2)cc1	-6%	7.9µM*	-34	-8	-1	0%	19µM*
COC1C(=O)N(C2CCN(C(=O)NCc3ccc(C)cc3)CC2)C12CCOCC2 (stereo not drawn)	/	/	/	/	/	31%	/
O=S(=O)(/N=C/c1ccco1)c1cccs1	/	/	/	0	/	-21%	/
NC(=O)CN(CC1CCOC1)C1CC1 (stereo not drawn)	/	/	/	8	/	-2%	/
CCOc1ccc(C(=O)c2oc3ccccc3c2NC(=O)c2nc(S(C)(=O)=O)ncc2Cl)cc1	/	/	/	-1	/	18%	/
COc1cc(-c2nc3ccc(C)cn3c2Nc2ccc3c(c2)OCO3)cc(OC)c1O	/	/	/	110	/	?	/
Cc1ccc(-c2nnc(-c3ccc(NC(=O)Cc4cccs4)cc3)o2)cc1	5%	3.5µM*	-18	-7	-11	?	?
CC(NC(=O)CCl)c1ccc(Cl)c(Cl)c1 (stereo not drawn)	?	-2%	-26	-5	-32	0%	/
Clc1ccc(-c2noc(C(c3ccccc3)c3ccccc3)n2)cc1	/	/	/	1	/	-9%	/
CCN(Cc1nc(-c2cccc(C)c2)no1)C(=O)c1ccc2c(c1)OCO2	6%	8.9µM*	1	-8	0	-16%	-1%
CCOC(=O)c1[nH]c2ccccc2c1NC(=O)CCN1CC(C)OC(C)C1 (stereo not drawn)	0%	-22%	-9	-22	-4	0%	/
COc1cc(OC)cc(-c2cc3nc4c(c(N5CCN(c6cnccn6)CC5)n3n2)CCCC4)c1	/	/	/	/	/	0%	/
Cc1cccc(NC(=O)/C(=C/c2cccc([N+](=O)[O-])c2)NC(=O)c2cccs2)c1	0%	2%	-10	2	31	5%	/
O=C(O)C(c1c[nH]c2cc(Cl)ccc12)N1CCCN(c2ccc(C(F)(F)F)cn2)CC1 (stereo not drawn)	/	/	/	-3	/	?	/
